# High-throughput results (PubChem)
# CYP2C9 activ – CYP2C9 (human) activation; P11712; recombinant CYP2C9, luciferin-H conversion, luminescence; stronger effect = higher value; factor 1 = untreated enzyme, 0 = blocked; activation factor at 5 µM; actives 1.4% (n = 96,000); AID 1024;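 active means activation factor of 2 or more for CYP2C9 at a 5 µM dose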
# Cav3 T inh – inhibitors of human Cav3.2 T-type calcium channel; O95180; Cav3.2-expressing cells, Fluo-4 calcium fluorescence FDSS; stronger effect = lower value; B-score at 10 µM; actives 4% (n = 100,000); AID 449739;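 active means single-dose well whose peak fluorescence ratio is a statistical outlier from its plate by either plate-standardised score or position-corrected B-score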
# CYP2C9 inhib – inhibitors of human CYP2C9; CYP2C9 Supersomes, luciferin-H conversion, luminescence; AID 777; actives 20% (n = 96,000); inhibition, % at 5 µM;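 active means blocking of liver enzyme CYP2C9 beyond about 50% at 5 µM, limit read from the data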
# CYP2C19 inhib – inhibitors of human CYP2C19. CYP2C19 Supersomes, luciferin-H EGE luminescence, 30 min. inhibition, % at 5 µM. P33261. actives 21% (n = 96,000). AID 778;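 active means CYP2C19 inhibition above a set limit at 5 µM in the primary screen, cut at about 50% in these data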
# Target sequence (P33261 whole entry, looked up): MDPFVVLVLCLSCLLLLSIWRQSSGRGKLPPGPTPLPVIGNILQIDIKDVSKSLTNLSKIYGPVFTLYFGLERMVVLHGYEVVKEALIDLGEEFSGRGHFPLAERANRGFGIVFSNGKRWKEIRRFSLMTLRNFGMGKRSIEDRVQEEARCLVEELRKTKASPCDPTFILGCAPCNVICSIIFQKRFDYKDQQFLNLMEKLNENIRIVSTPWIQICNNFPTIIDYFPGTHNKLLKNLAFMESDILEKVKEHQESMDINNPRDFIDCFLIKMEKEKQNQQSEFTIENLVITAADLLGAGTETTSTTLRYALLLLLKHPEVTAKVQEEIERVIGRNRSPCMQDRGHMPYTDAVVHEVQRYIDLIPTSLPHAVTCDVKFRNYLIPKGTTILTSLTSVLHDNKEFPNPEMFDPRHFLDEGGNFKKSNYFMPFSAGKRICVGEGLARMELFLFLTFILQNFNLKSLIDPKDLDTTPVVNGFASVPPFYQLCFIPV
# CYP2C19 act – cytochrome P450 2C19 (human) activation; 96,000 tested, under 10 active; AID 1025; recombinant CYP2C19, luciferin-H EGE luminescence; stronger effect = higher value; 0 = fully inhibited enzyme, 1 = untreated enzyme; activation factor at 5 µM; P33261;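 active means activation factor of at least 2 at 5 µM in the primary screen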
# Numbers stand for hits; i = inactive; nt = no result shown. Most compounds without a hit are left out; they make up all but 27% or so of the library.
SMILES,CYP2C9 activ,Cav3 T inh,CYP2C9 inhib,CYP2C19 inhib,CYP2C19 act
CCOC(=O)Cc1csc(NC(=O)CSc2nnc(-c3ccc(C)cc3)o2)n1,i,i,84,i,i
COc1ccc(S(=O)(=O)N(C)c2c(C)n(C)n(-c3ccccc3)c2=O)cc1OC,i,i,i,71,i
O=C(c1ccco1)N1CCN(c2ncnc3c2[nH]c2ccccc23)CC1,i,nt,i,67,i
CCOc1ccc(CNCc2cccnc2)cc1,nt,i,nt,nt,nt
CCCNC(=O)CC1C(=O)N(Cc2ccccc2)C(C)c2nc3ccccc3n21 (stereo not given),i,i,i,67,i
O=c1c(-c2cccc3ccccc23)[n+]([O-])c2ccccc2n1O,i,i,75.0,i,i
O=C(Nc1cccc(NC(=O)c2ccc(-c3ccc(Br)cc3)o2)c1)c1ccccc1,i,-6.1,i,i,i
COc1ccc(NC(=O)c2cccnc2C(=O)O)c(OC)c1,i,i,i,i,i
Cc1ccc(O)c(NC(=O)c2cccc(S(=O)(=O)N3CCCCC3)c2)c1,i,nt,53,59,i
O=C(Cn1nc(C(F)(F)F)c2c1CCCC2)NCCN1CCOCC1,i,nt,i,64,i
C/C(=N\NC(=S)Nc1ccc(F)cc1)C1CC1,i,i,57,69,i
CCSc1nn2c(=O)c3ccccc3nc2s1,i,i,i,i,i
O=C(c1ccc2c(c1)OCO2)N1CCc2ccccc2C1,i,i,i,100,i
COc1ccccc1NC(=O)C1CC(=O)N(c2ccc(F)cc2)C1 (stereo not given),i,i,i,i,i
CCCc1nc(SCC(=O)N2CCc3ccccc3C2)c2ccccc2n1,i,i,78.5,57.1,i
COc1ccc(O)c(-c2[nH]ncc2C(=O)c2ccccc2)c1,i,i,63.7,81.2,i
Cc1nc(N2CCN(Cc3ccccc3)CC2)nc2c1C(=O)CC(c1ccco1)C2 (stereo not given),i,i,54,i,i
S=C(NCCC(c1ccccc1)c1ccccc1)Nc1cccc(Cl)c1,i,i,81,81,i
O=C1C2C3C=CC(C3)C2C(=O)N1c1cccnc1 (stereo not given),i,i,i,i,i
COc1cc2c(cc1OC)CN(C(=O)c1ccccc1C(=O)O)CC2,i,i,i,i,i
CCOCC(=O)Nc1c(C(=O)Nc2ccc(OC)cc2OC)oc2ccccc12,i,i,71,i,i
Cn1nnnc1SCc1nnc(-c2ccccc2Br)o1,i,i,i,65,i
C#CCOc1nc(OCC#C)nc(OCC#C)n1,i,i,i,89.3,i
CN(C)S(=O)(=O)c1ccc(S(=O)(=O)N(CC(=O)Nc2ccccc2)Cc2ccco2)cc1,i,i,i,i,i
Cc1cc(C(=O)NCCN2CCN(c3cccc(Cl)c3)CC2)n(-c2ccccc2)n1,i,i,i,i,i
SMILES,CYP2C9 activ,Cav3 T inh,CYP2C9 inhib,CYP2C19 inhib,CYP2C19 act
Brc1ccc2c(c1)C(c1cccs1)=NNC(c1cccnc1)=N2,i,i,i,i,i
Cc1[nH]nc2nc3c(c(OC(=O)c4ccccc4)c12)c(=O)n(C)c(=O)n3C,i,nt,i,i,i
CCCc1[nH][nH]c(=O)c1C(c1ccccc1)C(C#N)C#N (stereo not given),i,i,62.3,57.6,i
CCC(C)c1nc2c(c(N3CCC3=O)c1-c1ccccc1)CCCC2 (stereo not given),nt,i,nt,nt,nt
Oc1ccc2ccccc2c1/C=N/c1nccs1,i,i,i,i,i
O=C(NCc1ccccc1)c1ccc(Oc2ccc(C(=O)NCc3ccccc3)cc2)cc1,i,i,i,i,i
Nc1cc(=O)[nH]c(SCc2nnc(-c3ccccc3)o2)n1,i,i,i,i,i
COCCCNC(=O)c1oc2ccc(S(=O)(=O)N(C)C3CCCCC3)cc2c1C,i,i,76,i,i
CCOC(=O)C1C(=O)CC(C)(O)C(C(=O)OCC)C1c1ccco1 (stereo not given),i,i,i,i,i
CC(CC1C(C#N)=C(N)SC(N)=C1C#N)c1ccccc1 (stereo not given),i,nt,98,92,i
COC(=O)CN1C(=S)N(Cc2ccccc2)C(=O)C1CC(=O)Nc1ccc(Br)cc1 (stereo not given),i,i,i,i,i
CC1(C)CC2(CCO1)N1CC3(C)CN2CC(C)(C1)C3=O (stereo not given),nt,i,nt,nt,nt
COC(=O)CNC(=O)COC(=O)c1cc(F)c(F)cc1Cl,i,i,i,i,i
CC(C)(C)NC(=O)C(=O)NNC(=O)C12CC3CC(CC(C3)C1)C2,i,nt,i,i,i
CC1C(=O)CCCCCCCCCC2C1(N1CCOCC1)CS2(=O)=O (stereo not given),nt,i,nt,nt,nt
Cc1sc2ncn(CC(=O)OC(C)C(=O)NC(C)(C)C)c(=O)c2c1C (stereo not given),i,i,i,67,i
CCOc1ccc2cc(S(=O)(=O)n3ccnc3C)ccc2c1,i,i,i,i,i
Cn1c(SCC(=O)Nc2nccs2)nnc1-c1ccco1,nt,i,nt,nt,nt
CCS(=O)(=O)NCCc1csc(-c2cccnc2)n1,i,i,i,i,i
CCCS(=O)(=O)N1CCC(C(=O)NCCN(C)Cc2ccccc2)CC1,i,i,i,i,i
c1ccc(-c2onc3cc4c(cc23)OCCO4)cc1,i,i,54,50,i
Cn1c(N)c(C(=O)COC(=O)c2cc(C3CC3)nc3ccccc23)c(=O)n(Cc2ccccc2)c1=O,nt,i,nt,nt,nt
CCCCNCC(=O)Nc1ccc(NC(=O)CNCCCC)cc1,i,i,i,i,i
CCSc1nnc(NC(=O)CSc2nnc(Cc3cccn3C)n2-c2ccc(F)cc2)s1,i,nt,i,i,i
C=CCn1c(SCC(=O)c2ccc(OC)cc2)nnc1C(C)NC(=O)c1cccs1 (stereo not given),i,i,i,i,i
SMILES,CYP2C9 activ,Cav3 T inh,CYP2C9 inhib,CYP2C19 inhib,CYP2C19 act
COc1ccccc1-c1cc(C(=O)NC(C)C)no1,4,i,i,i,i
O=C(CSc1nc(-c2ccccc2)cc(=O)[nH]1)N1CCOCC1,i,i,i,i,i
COc1ccc(C2/C=C\CN(C(=O)C3CCCC3)[C@H](Cc3ccccc3)C(=O)N2Cc2ccc(F)cc2)cc1 (stereo not given in full),nt,i,nt,nt,nt
O=C(NC1CCCCCC1)c1cccc(N2CCCC2=O)c1,i,i,i,56.9,i
COc1cccc(CN(C(=O)Cc2c[nH]c3ccccc23)C(C(=O)NC2CCCCC2)c2cccs2)c1 (stereo not given),i,-6.6,98,94,i
Cc1cc(NC(=O)c2ccccc2NS(=O)(=O)c2c(C)c(C)cc(C)c2C)no1,i,nt,66.4,i,i
COc1cccc(CNC(=O)CCS(=O)(=O)c2cccs2)c1,i,i,i,52.9,i
CN1C(=O)N(C)C2C1NC(=O)N2C (stereo not given),i,i,i,i,i
FC(F)(F)c1cc(C(F)(F)F)c2ccc(N3CCN(c4ccc(Cl)cc4)CC3)nc2n1,i,-7.03,i,i,i
CCOC(=O)CCCCC(=O)c1[nH]c(=O)[nH]c1Cn1ccnc1,i,i,i,i,i
CCOc1ccc(C(=O)OCC(=O)NCc2ccco2)cc1OCC,i,i,i,70,i
O=C(O)CSc1nnc(-c2ccncc2)n1-c1ccc(Cl)cc1,i,i,51,i,i
Cc1cccc(C(=O)N/N=C/c2ccncc2)c1,i,i,i,64.1,i
Cc1ccc(SC/C(O)=C(\C#N)c2nc3ccccc3n2C)cc1,i,i,50,i,i
